Drawing on PubChem BioAssay, this text covers composite z-score for nine compounds.

In this assay the test system is Human papillomavirus type 1a E7 protein (residues 1-88). Kind of assay: HPV1a E7 small-molecule binders, primary screen, biochemical, small-molecule microarray, residues 1-88, 635 nm (AID 1129). The following applies: small-molecule microarray binding, fluorescence 635 nm; higher = more signal.
In turn, `C=CCOC(=O)[C@H]1[C@@H]2C(=O)O[C@@H](c3ccccc3)[C@@H](c3ccccc3)N2[C@@H](c2ccc(OCCOC(=O)[C@H]3C[C@H]4C(=O)N[C@@H](CC(C)C)C(=O)N4[C@H]3c3ccc(O)cc3)cc2)[C@]12C(=O)Nc1ccccc12` returned a composite z-score of 1.26.
Then `CCOC(=O)C1=C[C@@H](C(C)(C)C)N(S(=O)(=O)c2ccc(C)cc2)[C@H]1c1ccc(C#N)cc1`, with 1.23.
`C=CCOC(=O)[C@@H]1[C@H]2C(=O)O[C@H](c3ccccc3)[C@H](c3ccccc3)N2[C@H](c2ccc(OCCOC(=O)[C@H]3C[C@H]4C(=O)N[C@@H](CCCCN(C)C)C(=O)N4[C@H]3c3ccc(O)cc3)cc2)[C@@]12C(=O)Nc1ccc(I)cc12` registered a composite z-score of 1.17.
Compound `COC(=O)[C@H](Cc1ccc(O)cc1)N[C@@H](/C=C/C1CC1)[C@H](O)Cc1ccccc1` gave a composite z-score of -0.506.
The figure for `O=C(NCC(O)CO)C1N=C(c2ccc(OCCCO)cc2)N(c2ccccc2)O1` (centres undefined) is 0.697; for `CCCc1cc2c(n1CCc1ccc(Cl)cc1)C(C)C1CN(C(=O)c3ccccc3)C(C)(C(=O)OC)C21` (centres undefined) it is 1.22; for `CC(C)(C)OC(=O)CC[C@]1(C(=O)NCC(O)CO)N=C(c2ccc(OCCCO)cc2)O[C@H]1c1ccccc1N=[N+]=[N-]` (some centres undefined) it is 1.01.
On to `COc1ccc([Si](C)(C)[C@H]2[C@H](CC(=O)N3CCC[C@H]3CO)O[C@@]3(C(=O)N(Cc4ccc(N5CCCCC5=O)cc4)c4ccccc43)[C@@H]2C)cc1`, for which the composite z-score amounted to 1.17.
Then `CN1C(=O)[C@@H]2[C@@H](CC(COc3ccccc3)=C3[C@@H](CCc4ccccc4)OB(O)C[C@@H]32)C1=O`, with -0.211.
